Here are results for 32 compounds from PubChem BioAssay AID1563 (The Scripps Research Institute Molecular Screening Center, 2009).

The other results are listed elsewhere or left out. A number with no mark means an inactive call. Calls of active or inactive are those of the source. No stated cut-off is given here; in the data, active means activation above about 21%; inactive means the rest.

In this assay the target is Sphingosine 1-phosphate receptor 1 (Homo sapiens) (UniProt P21453). The assay is described as follows: S1P1 receptor agonists, human, counter-screen for S1P4 agonist project, cell-based (AID 1563).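 Further: 0% = vehicle wells and 100% = reference agonist.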 To be noted: S1P1 agonist cell-based assay, at 4.98 µM, active compounds read high. On the technique in general: Counterscreens check selectivity or assay interference.
Chain of Sphingosine 1-phosphate receptor 1 (Homo sapiens) (P21453 whole entry, looked up): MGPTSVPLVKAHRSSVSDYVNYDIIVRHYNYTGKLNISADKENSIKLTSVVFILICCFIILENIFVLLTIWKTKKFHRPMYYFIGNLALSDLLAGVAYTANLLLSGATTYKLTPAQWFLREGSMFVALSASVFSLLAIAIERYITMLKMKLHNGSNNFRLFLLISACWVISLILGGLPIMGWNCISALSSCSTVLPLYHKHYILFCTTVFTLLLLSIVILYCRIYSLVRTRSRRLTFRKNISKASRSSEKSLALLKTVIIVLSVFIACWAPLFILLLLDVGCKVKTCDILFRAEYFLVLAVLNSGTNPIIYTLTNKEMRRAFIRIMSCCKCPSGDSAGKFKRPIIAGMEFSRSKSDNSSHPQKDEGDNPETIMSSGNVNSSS
In the case of `O=C(CSc1ccc(-c2ccc(F)cc2)nn1)Nc1ccc2c(c1)OCCO2`, the activation was -2.21%.
Then `CCOc1ccc(-c2nnc(-c3ccco3)o2)cc1`, with 2.5%; and `CCC(=O)/C(=C(/O)c1ccccc1)c1nc2ccccc2[nH]1`, with -4.01%; and `CCCCCNC(=O)c1cccnc1SCC(=O)Nc1ccccc1OC`, with 1.32%.
The same measure for `Cc1cc(C)nc(N(C#N)CC(=O)Nc2ccccc2)n1`: 0.75%; for `COC(=O)CNC(=O)C(CCSC)NC(C)=O` (configuration not stated): -8.17%; for `COc1ccc(-n2c(C)cc(C(=O)CN3C(=O)NC4(CCc5ccccc54)C3=O)c2C)cc1` (configuration not stated): 1.51%.
Then `CC1CCCC(NC(=O)COC(=O)[C@@H]2CC(O)CN2S(=O)(=O)c2ccc3c(c2)OCCO3)C1C` (some centres not stated), with -5.42%.
Consider `O=[N+]([O-])c1cccc(Nc2c3ccccc3nc3ccccc23)c1`, for which the activation was 11.6%.
As to `COC(=O)[C@@H]1CC[C@H](C)[C@@H](c2ccc(C)cc2)N1C(=O)c1ccc(/C=N/O[C@H](C)c2cn([C@@H]3COC[C@H]3O)nn2)cc1`, the activation is -3.45%.
The same measure for `O=C(CSc1nncn1-c1cccnc1)N1CCOCC1`: 2.75%; for `C=CCn1c(SCn2nnc3ccccc3c2=O)nnc1-c1ccc(Cl)cc1`: -1.97%; for `COc1ccccc1CNC(=O)CNC(=O)c1cn(-c2ccccc2OC)c(=O)c2ccccc12`: -2.71%.
The same measure for `Cc1cc(C)c(C#N)c(SCC(=O)NN2CC(=O)N(c3ccccc3F)CC2=O)n1`: -4.8%.
With `Cc1ccc(NC(=O)Nc2ccccc2)c(Br)c1`, the activation is 5.03%.
The same measure for `CNC(=O)c1[nH]cnc1C(=O)N[C@@H](CC(C)C)C(=O)OCc1ccccc1`: 11.4%; for `CC(C)C(c1nnnn1C(C)(C)C)N1CCN(Cc2cccnc2)CC1` (configuration not stated): -9.51%; for `CC(=O)Nc1ccccc1NC(=O)c1cc(C)cc(C)c1`: -9.63%.
Then `O=C(COC(=O)c1cc([N+](=O)[O-])ccc1NCc1ccccc1)NC1CCCCC1`, with -7.16%; and `COc1ccc(C2CC(c3cccs3)=NN2c2ccc(F)cc2)cc1OC` (configuration not stated), with 16.6%.
Then `Cc1cc(NC(=O)c2cc(-c3cccs3)on2)nn1Cc1ccc(Cl)cc1`, with 4.89%; and `Cc1noc(C)c1COC(=O)COc1ccc(-c2ccccc2)cc1`, with 0.9%.
Consider `CC(=O)Nc1ccc(SCC(=O)Nc2ccccc2Oc2ccccc2)cc1`, for which the activation was -3.81%.
Then `COc1ccc(C2CC(c3cccs3)=NN2c2ccccc2)cc1` (configuration not stated), with 43.8% (active).
As for `O=C(COC(=O)Cc1ccc(F)cc1)Nc1cc(S(=O)(=O)N2CCOCC2)ccc1N1CCCC1`, the activation is 5.34%.
With `COc1ccc(N2C(=O)C(Cc3ccccc3)NC2=S)cc1` (configuration not stated), the activation is -2.28%.
Consider `CCC(C)NC(=O)C1c2ccccc2Oc2ccccc21` (configuration not stated), for which the activation was 0.8%.
Consider `CC(Oc1ccc(Br)cc1Br)C(=O)NC1CCCC1` (configuration not stated), for which the activation was -6.64%.
The same measure for `N/C(=N\OC(=O)Cc1ccc([N+](=O)[O-])cc1)c1ccccn1`: -7.04%.
The same measure for `O=C(CSc1nnc(Nc2ccccc2)s1)Nc1cccnc1Cl`: -2.54%; for `CSc1sc(C(=O)NNC(=O)c2ccc(Cl)cc2)c2c1C=CCC2`: 2.26%; for `CCn1c(CNC(=O)c2ccc(OC)c(OC)c2)nnc1SCC(=O)Nc1ccccc1`: 0.73%.
